High-throughput results: PubChem, several laboratories
Most compounds without a hit are left out; they make up all but 1.2% or so of the library.
Sa ugtP lethal: growth inhibition of ugtP-null S. aureus, primary screen, RN4220 ugtP deletion, OD600 | 330,000 compounds, 0.54% hits | AID 1259309, 2017 | growth inhibition, % (no concentration beside the values) | 16 h; in the data active = growth inhibition above about 68%
MazEF act: activators of E. coli MazEF toxin-antitoxin RNase, primary screen, biochemical, fluorescence, uHTS. Endoribonuclease toxin MazF (Escherichia coli (strain K12)), P0AE70. FAM/BHQ RNA-DNA oligo cleavage fluorescence, 5 h. activation, % at 20 µM. 350,000 compounds, 0.32% hits; in the data active = activation above about 50%
Target sequence (P0AE70 whole entry, looked up): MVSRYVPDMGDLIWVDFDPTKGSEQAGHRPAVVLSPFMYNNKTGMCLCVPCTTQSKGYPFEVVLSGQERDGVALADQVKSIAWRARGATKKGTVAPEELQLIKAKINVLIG
BJeLR viability: MLPCN primary cell-based screen for lethality selective to Ras in HRASV12 cells | BJeLR (HRASV12) viability, CellTiter-Glo ATP luminescence, 48 h | inhibition, % (concentration not given with the values) | 300,000 compounds, 0.17% hits; in the data active = inhibition above about 50%
Sa RN4220 lethal: growth inhibition of S. aureus RN4220, primary screen, OD600; 16 h; inhibition, % (test concentration not listed); 330,000 compounds, 0.33% hits; AID 1259311, 2017; in the data active = inhibition above about 85%
PriA SSB inh: inhibitors of Klebsiella pneumoniae PriA binding to SSB C-terminal tail, primary screen, biochemical, AlphaScreen; AID 1272365, 2023; 430,000 compounds, 0.6% hits; inhibition, % at 33 µM; PriA–SSB C-terminal tail interaction (Klebsiella pneumoniae); AlphaScreen SSBct-PriA binding, biotinylated peptide; in the data active = inhibition mostly above about 37%, no sharp cut-off; inactive = mostly below about 20%
A number is an active result; - = inactive; . = no result shown; + = active, no number; ! = not confirmed by another sample.

SMILES	Sa ugtP lethal	MazEF act	BJeLR viability	Sa RN4220 lethal	PriA SSB inh
CCOC(=O)Cc1csc(NC(=O)c2c(O)c3ccccc3n(CC(C)C)c2=O)n1	97.6	-	-	97.0	-
O=C(Nc1nnc(-c2ccco2)o1)C1CC(=O)N(c2ccccc2)C1 (stereo unspecified)	.	.	.	.	65
CC(C)CN(C(=O)CN1CCN(c2ccc(O)cc2)CC1)c1c(N)n(CC(C)C)c(=O)[nH]c1=O	-	-	-	-	-
CCSc1nc(-c2ccccc2)nc2c1CCCC2	88	-	-	-	-
N#Cc1nc(COc2ccc(Cl)cc2)oc1N1CCCCCC1	-	-	.	-	52
CCOC(=O)C1=C(c2ccccc2)c2ccccc2OC1C(=O)OCC (stereo unspecified)	89.3	-	.	-	-
N#C/C(N=Nc1ccccc1O)=N\Nc1ccccc1O	.	-	56	.	+
O=C1C(=O)c2ccc(-c3ccccc3)cc2-c2ccccc21	-	-	110	-	-
CC(C)OC(=O)c1ccc(S(N)(=O)=O)o1	-	-	-	-	-
O=[N+]([O-])c1ccc(Sc2cccc3cccnc23)c([N+](=O)[O-])c1	-	-	.	-	86.9
CCCCC(=O)NCc1ccc2c(c1)cc(C)n2C	-	-	-	-	-
COC1CCN(c2ccc(C(=O)NCc3nnc(C)o3)cc2)C1 (stereo unspecified)	.	.	.	.	-
Oc1ccc(Nc2ccnc3cc(Cl)ccc23)cc1	.	-	-	.	-
N#Cc1nc(COc2ccccc2F)oc1N1CCCCCC1	-	-	.	-	-
CCCCOc1c(Br)cc(C=NO)cc1OCC	100.1	.	.	-	-
O=[N+]([O-])c1ccc(/C=N/Nc2ccc3ccccc3c2)o1	.	-	-	.	.
Cc1nnc(N2CCCC(C(=O)NCc3ccc(OC(C)C)cc3)C2)c2nn(-c3ccccc3)c(C)c12 (stereo unspecified)	-	88	-	-	-
Clc1ccccc1CNc1ncnc2c1cnn2-c1ccccc1	.	.	.	.	-
COc1ccc(Cc2nc3ccc(C(=O)NCCc4cccc(C)n4)cc3o2)cc1	-	-	-	-	-
COCC(=O)N1CCCc2ccc(NS(=O)(=O)CC34CCC(CC3=O)C4(C)C)cc21 (stereo unspecified)	.	.	.	.	36.0
NC(=S)c1cn(C2OC(CO)C(O)C2O)c2ncnc(N)c12 (stereo unspecified)	-	-	61.9	-	-
CCOC(=O)C1=CN2CCCC[C@@H]2CC1=O	.	-	.	.	-
c1ccc(-c2cnc(CSc3ncnc4sccc34)o2)cc1	-	-	-	-	-
CCc1ccc(C(=O)/C=C/c2ccc([N+](=O)[O-])o2)cc1	-	-	58.7	-	-
COC(=O)/C=c1/s/c(=C(\C#N)C(=O)NCc2ccco2)n(-c2ccc(C)cc2)c1=O	.	65.0	-	.	.
SMILES	Sa ugtP lethal	MazEF act	BJeLR viability	Sa RN4220 lethal	PriA SSB inh
Cc1cc(C(=O)COC(=O)c2ccco2)c(C)n1Cc1ccco1	-	-	-	-	-
Cc1cc(C)c2nc(N3C(=O)C(O)=C(C(=O)c4ccco4)C3c3cccc(O)c3)sc2c1 (stereo unspecified)	88	-	.	-	-
O=C(C1=CC(c2ccc3c(c2)OCO3)CC(OCc2ccc(CO)cc2)O1)N1CCCCCCC1 (stereo unspecified)	-	.	.	-	.
O=C(C1=C[C@H](c2ccc3c(c2)OCO3)C[C@H](OCc2ccc(CO)cc2)O1)N1CCCCCCC1	.	-	-	.	41.5
Cc1c(C(=O)O)sc(=S)n1-c1ccccc1	-	-	-	-	-
COc1ccc(-c2nnc(NC(=O)c3cc(Cl)ccc3Cl)o2)cc1	100	-	-	-	-
O=[N+]([O-])c1ccc(C=NNc2ccc3ccccc3c2)o1	-	.	.	-	55
CCCOc1ccc(CSc2n[nH]c(C)n2)cc1	.	-	-	.	-
COC(=O)C1CCN(C(=O)C2CCc3sc(NC(=O)c4ccc(F)cc4)nc32)CC1 (stereo unspecified)	.	.	.	.	-
COc1ccc(Br)cc1C=NN1C(=O)CSC1=S	-	.	.	-	-
O=S(=O)(c1ccccc1)N1CCN(c2ncnc3scc(-c4ccccc4)c23)CC1	98.2	-	-	96.1	-
COCCCNC(=O)C(C#N)=c1sc(=Cc2ccccc2OC(F)F)c(=O)n1CCCOC	.	.	.	.	-
N#CC(C#N)=C(/C=C/c1cccs1)C1CC1	.	.	.	.	42.0
COc1cccc(N=Nc2ccc(O)c3ncccc23)c1	.	-	66	.	-
COc1ccc(OC)c(NC(=O)CSc2nccn2-c2ccc(F)cc2)c1	.	.	.	.	54
COc1ccc(/C=c2\s/c(=C/C(=O)c3ccc(C)cc3)[nH]c2=O)c(OC)c1	.	+	-	.	.
O=C(O)C1CC1(c1ccccc1)c1ccccc1 (stereo unspecified)	-	-	-	-	-
COc1cc(OC)c(NC(=O)C(=O)CC(=O)c2ccc(C)cc2C)cc1Cl	-	-	-	84.6	-
Cc1cccc(/N=C/c2c(C)[nH]n(-c3ccccc3)c2=O)n1	.	-	-	.	.
Cc1ccc(-c2nc3c(Cl)cc(Cl)cc3c(=O)n2O)cc1	99.2	-	-	98.6	-
Cc1n[nH]c(=O)nc1NN=Cc1cccs1	-	.	.	-	59.2
Cc1ccc(C(=O)NC2CCCCNC2=O)cc1C (stereo unspecified)	-	-	-	-	-
CCCCCCCCCCCCCCCC[n+]1cccc(C(=O)N(CC)CC)c1	100	-	-	100	-
COc1cccc(Cn2c(=O)ccc3ccccc32)c1	-	-	-	-	-
O=c1c2ccccc2nc(/C=C/c2ccc3c(c2)OCO3)n1-c1cccc(O)c1	93	-	-	96	-
SMILES	Sa ugtP lethal	MazEF act	BJeLR viability	Sa RN4220 lethal	PriA SSB inh
O=C(Nc1cnn(C2CCOC2)c1)c1cc2ccccc2s1 (stereo unspecified)	.	.	.	.	-
Cc1cc(N2C(=O)C(O)=C(C(=O)c3ccco3)C2c2ccc(Cl)cc2)no1 (stereo unspecified)	-	-	-	87	-
CN1CCN(c2ccc([N+](=O)[O-])c(N3CCCCC3)c2)CC1	-	-	-	-	-
Cc1c(Cc2ccc3c(c2)OCO3)sc(NC(=O)C(c2ccccc2)c2ccccc2)c1C(N)=O	.	.	.	.	-
O=C(Nc1nnc(Cc2cccs2)o1)c1ccc(Cl)s1	.	.	.	.	35.0
COc1cccc(-n2ccnc2SCC(=O)Nc2ccccc2C(F)(F)F)c1	.	.	.	.	44
O=C(/C=C/c1ccccc1)NNC(=O)c1cnccn1	.	.	.	.	-
CN(C)c1ccc2c(c1)OC(N)=C(C#N)C2c1cccc(F)c1 (stereo unspecified)	-	51.6	-	-	-
Cc1cc(C)c2sc(N(Cc3ccccn3)C(=O)C3CCCN3S(C)(=O)=O)nc2c1 (stereo unspecified)	.	.	.	.	-
Oc1ccccc1C1=Nc2ccccc2N=C(c2ccco2)C1	-	56	-	-	-
O=C(NCCn1ccc(-c2ccncc2)n1)C1(c2ccccc2)CCOCC1	.	.	.	.	-
Cc1ccc(NC(=O)COC(=O)CCc2c[nH]c3ccccc23)cc1[N+](=O)[O-]	-	-	-	-	40
C/C(=C\C(=S)Nc1ccccc1)Nc1ccc2ccccc2c1	-	-	-	-	67
CCOC(=O)c1cn(C2CC2)c2c(F)c(F)c(F)cc2c1=O	-	-	-	-	-
Cc1ccccc1Nc1nc(-c2sc(NC(=O)c3ccc([N+](=O)[O-])cc3)nc2C)cs1	.	.	-	.	.
CC(C)Oc1ccc(S(=O)(=O)N2CCCCC2)cc1NC(=O)C1=COCCO1	-	-	-	-	-
